# Screening data from PubChem.
# Shown is part of a subset that was picked to be rich in hits.
# TDP1 cell CPT: DT40-hTDP1 cell growth loss with CPT; hit rate 12% among 420,000; Potency, µM (series often up to 46.2 µM), inactives show at the highest dose activity change, negative = growth inhibition, most hits filed as inhibitors; chicken DT40 Tdp1-/-;hTDP1 cells + 20 nM CPT, ATP luminescence, 48 h; AID 686979; also: potency is read from the fitted curve at half-maximal effect; nearly all actives have a fitted effect of over 55% in size
#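 Chicken DT40 Tdp1-/- cells complemented with human TDP1, 400 cells/well, exposed to compounds plus 20 nM camptothecin for at least 48 h at 37 C; viability read as ATP content by CellTiter-Glo luminescence.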
# HT1080 IDH1KD tx: kills HT-1080 cells with IDH1 knockdown. HT-1080 IDH1 knockdown viability, ATP luminescence, 48 h. Potency, µM (doses to about 46.1 µM), for the others: at the top dose activity, negative = toxicity, actives largely listed as cytotoxic. hit rate 2% among 360,000;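 also: potency is read from the fitted curve at half-maximal effect; 0% = DMSO wells and -100% = cell-free medium wells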
#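 CellTiter-Glo luminescence after 48 h compound exposure at 37 degrees C of IDH1-knockdown HT-1080 cells in 5% FBS RPMI. %Activity scaled between DMSO wells and cell-free media wells, with curves fitted and assigned curve classes.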
# TDP1 cell noCPT: qHTS for Inhibitors of human tyrosyl-DNA phosphodiesterase 1 (TDP1): qHTS in cells in absence of CPT | DT40 Tdp1-/- hTDP1 cells, no CPT, ATP luminescence, 48 h | Potency, µM (series often up to 46.2 µM), without a hit: at the top dose activity change, negative = growth inhibition, most hits filed as inhibitors | hit rate 15% among 420,000; also: potency is read from the fitted curve at half-maximal effect; nearly all actives have a fitted effect of over 55% in size
#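 No-CPT arm: Tdp1-/-;hTDP1 DT40 cells (400/well) plus compounds, incubated ≥48 hr at 37 °C. Readout CellTiter-Glo luminescence.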
# ALOX12 inh: blocks human arachidonate 12S-lipoxygenase | purified 12hLO, xylenol orange hydroperoxide absorbance | hit rate 1.1% among 580,000 | AID 1671190 | Potency, µM (doses to about 108 µM), inactives show at the highest dose activity change, negative = inhibition, hits mostly inhibitors; also: potency is read from the fitted curve at half-maximal effect
# Target sequence (P18054 whole entry, looked up): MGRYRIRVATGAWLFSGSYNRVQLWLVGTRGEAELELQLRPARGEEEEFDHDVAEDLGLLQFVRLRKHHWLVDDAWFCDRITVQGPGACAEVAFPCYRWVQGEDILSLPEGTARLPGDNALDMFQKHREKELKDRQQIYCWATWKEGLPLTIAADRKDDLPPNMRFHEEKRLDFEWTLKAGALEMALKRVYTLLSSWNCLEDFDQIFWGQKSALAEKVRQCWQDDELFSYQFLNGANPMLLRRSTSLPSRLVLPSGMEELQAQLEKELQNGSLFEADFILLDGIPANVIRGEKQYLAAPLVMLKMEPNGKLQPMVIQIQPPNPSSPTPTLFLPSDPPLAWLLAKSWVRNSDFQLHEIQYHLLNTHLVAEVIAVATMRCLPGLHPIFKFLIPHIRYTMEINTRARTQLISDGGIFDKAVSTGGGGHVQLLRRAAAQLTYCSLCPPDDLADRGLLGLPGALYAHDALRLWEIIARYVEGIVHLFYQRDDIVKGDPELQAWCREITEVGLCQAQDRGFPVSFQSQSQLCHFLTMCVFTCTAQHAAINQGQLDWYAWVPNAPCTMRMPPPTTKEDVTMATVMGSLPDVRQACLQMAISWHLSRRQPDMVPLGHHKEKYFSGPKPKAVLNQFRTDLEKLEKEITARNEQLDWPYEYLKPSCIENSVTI
#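 Purified human 12hLO (150 nM final) in 25 mM Hepes, 0.01% Triton X-100, pH 7.0 was preincubated 15 min at room temperature with compound. Then 40 uM arachidonic acid was added, 30 min. Hydroperoxide was read by Fe-XO absorbance ratio 573/405 nm.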
# HT1080-NT tox: kills 2HG-producing HT-1080-NT fibrosarcoma cells; HT-1080-NT fibrosarcoma viability, CellTiter-Glo ATP luminescence, 48 h; AID 686970; Potency, µM (highest dose often 46.1 µM), without a hit: at the highest dose activity, negative = less viability, usual class: cytotoxic; hit rate 1.6% among 360,000;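 also: NT is the 2HG producing partner of a matched IDH1 knockdown line; potency is read from the fitted curve at half-maximal effect; 0% = DMSO-treated cells and -100% = media-only wells without cells; nearly all actives have a fitted effect of over 55% in size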
#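 Compounds were tested in concentration-response format on HT-1080-NT cells for 48 hours at 37 degrees C. Cell viability came from CellTiter-Glo luminescence; curves were classified by r2, response magnitude and activity.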
# IL1B secr inh: inflammasome signaling inhibition, IL-1 beta readout | AID 743279 | THP-1 LPS/ATP IL-1B secretion, AlphaLISA, 16 h; hits give low values | activity change, % at 57.5 µM | hit rate 4.7% among 360,000; in the data active = activity change below about -50%; inconclusive = mostly about -30% to -49%
#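 Secreted IL-1B measured by AlphaLISA bead assay after 16 h compound exposure of THP-1 cells; compounds (final up to 57.5 uM) added 1 h before LPS (250 ng/mL) and ATP (1.25 mM) stimulation; lower signal means less secretion.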
# Numbers without * were called inactive; u = inconclusive; x = not tested or not shown; ! = not active in a repeat; [ ] = dose if it differs, or a comment. Unless noted, calls follow the shape of the dose curve; as a rule, active = well fitted curve in the direction sought with a large enough effect; inconclusive = small, poorly fitted or top-dose-only effect, or another doubt; inactive = no such curve, though single readings can be large; an effect the other way counts as inactive or inconclusive. Unless noted, % is scaled to controls: 0 for no effect and ±100 for the full control effect.
SMILES,TDP1 cell CPT,HT1080 IDH1KD tx,TDP1 cell noCPT,ALOX12 inh,HT1080-NT tox,IL1B secr inh
CCCCCn1cc2c(c1-c1ccccc1Br)c(=O)n(C)c(=O)n2C,11.6µM*,x,11.6µM*,u,x,x
CCc1ccc(-c2nc(CSCC(=O)NCc3ccco3)c(C)o2)cc1,u,-20.1%,u,-0.9%,u,-7.2
c1ccc(-c2noc(-c3cccc4ccccc34)n2)nc1,2.7%,-25.5%,-23.2%,11.3%,-8.1%,-0.1
CC1CCCC(C)N1C(=O)COC(=O)c1ccc2c(c1)OCO2 (stereo not drawn),-0.7%,-0.5%,29.1µM*,4.7%,-6.1%,12.8
COc1cc(/C=N/Nc2ccc(C(F)(F)F)cn2)cc(OC)c1O,u,u,18.4µM*,u,u,-13.0
CCc1c(C)c2ccc(OCC(=O)c3ccccc3)cc2oc1=O,x,x,x,14.2%,x,x
CCCN(Cc1cccs1)C(=O)Nc1ccccc1OC,x,x,x,8.1%,x,x
COc1ccccc1CNC(=O)Nc1cccs1,u,7.3%,u,u,-1.2%,13.7
CC(NC(=O)c1ccc2cccc(F)c2n1)c1ccccc1-n1cccn1 (stereo not drawn),x,x,x,10.9%,x,x
CC(C)CNC(=O)CC(C)Cc1nnc2c(=O)n(-c3cccc(F)c3)ccn12 (stereo not drawn),x,x,x,2.1%,x,x
CC1=C(C(=O)Nc2ccccc2)C(c2ccc(C(C)(C)C)cc2)NC(=S)N1 (stereo not drawn),x,x,x,39.8µM*,x,x
Cc1ccc(Sc2nc(C)c([N+](=O)[O-])c(C)c2C#N)cc1,u,-11.1%,u,0.0%,-1.8%,x
O=C(c1cccc(O)c1)N1CCc2c(n(CCOc3ccccc3)n(-c3ccccc3)c2=O)C1,x,x,x,20.8%,x,x
CCOc1ccc(OCC(O)CN2CCN(c3ccc(C(F)(F)F)cn3)CC2)cc1 (stereo not drawn),x,x,x,16.0%,x,x
CCc1nnc(NC(=O)c2nc(S(=O)(=O)Cc3cccc(C)c3)ncc2Cl)s1,5.8µM*,10.3µM*,5.17µM*!,1.8%,23.1µM*,-102.1*
COc1ccc(C(=O)Oc2c(Sc3ccccc3)c(C)nn2-c2ccccc2)c(OC)c1,18.4µM*,x,u,u,x,x
CCCCS(=O)(=O)N1CCC2(CCC(=O)N(Cc3ccccc3)C2)CC1,x,x,x,5.6%,x,x
O=C(Nc1ccn(CCCNC2CCN(Cc3ccccc3)CC2)c(=O)n1)OCc1ccccc1,u,u,18.4µM*,-26.4%,u,-18.5
COc1cc(CCC(=O)Nc2ccc(C)c(S(=O)(=O)N3CCCCCC3)c2)cc(OC)c1OC,10.3µM*,u,7.31µM*,-2.4%,-3.9%,3.4
COc1ccc(NC(=O)c2cc(S(=O)(=O)N3CCCCC3)c[nH]2)c(OC)c1,-20.1%,-8.1%,-29.3%,-22.3%,-6.3%,-2.7
CC(C)C(CNC(=O)c1cccc(CS(C)=O)c1)c1ccccc1 (stereo not drawn),x,x,x,39.2%,x,x
CC(C)CNC(=O)C1CCc2sc(C(=O)N3CCCCCC3)cc2C1 (stereo not drawn),x,x,x,6.4%,x,x
COc1ccc(C(=O)Nc2nc3n(n2)C(c2ccc(Cl)cc2)C=C(c2ccccc2)N3)cc1OC (stereo not drawn),14.6µM*,x,14.6µM*,-28.2%,x,x
CC(C)(C)c1nnc(NC(=O)CCS(=O)(=O)c2ccccc2)s1,7.31µM*,u,23.1µM*,-23.9%,-17.1%,-102.6*
C=CCN1C(=O)/C(=C2/Sc3ccc(OC)cc3N2C)SC1=Nc1ccccc1,8.2µM*,-2.3%,u,0.2%,2.1%,19.4
SMILES,TDP1 cell CPT,HT1080 IDH1KD tx,TDP1 cell noCPT,ALOX12 inh,HT1080-NT tox,IL1B secr inh
CCN(CC#CCC1(O)c2ccccc2-c2ccccc21)CCO,-3.2%,-1.2%,-7.0%,-26.2%,-0.5%,12.7
CCC(C)[C@H]1CN=C(N)N1CCc1cccc(F)c1 (stereo partly drawn),18.4µM*,6.2%,13µM*,4.1%,0.0%,-19.9
N#C/C(=C\c1ccc(N2CCOCC2)o1)C(=O)NC1CCCCC1,-20.4%,-1.0%,u,u,8.0%,-9.9
COc1ccc(N2CCN(CCCn3ccc(NC(=O)OCc4ccccc4)nc3=O)CC2)cc1,23.1µM*,-3.9%,11.6µM*,-16.7%,-0.4%,-13.5
COc1ccc2cc(-c3nc(-c4ccccc4F)no3)c(=O)oc2c1,x,x,x,-29.2%,x,x
Cc1ccc(S(=O)(=O)c2c(C)c(C)n(Cc3ccco3)c2N)cc1,x,x,x,44.7µM*,x,x
Cc1cc(C)cc(NC(=O)CS(=O)(=O)Cc2nc(-c3ccccc3C)oc2C)c1,x,x,x,11.1%,x,x
O=C(COc1cc(O)c2c(=O)cc(-c3ccccc3)oc2c1)Nc1cccc(O)c1,x,x,x,-36.5%,x,x
OC[C@@H]1CN(Cc2ccc(-c3ccccc3)cc2)C[C@H](n2cnc3c(N4CCOCC4)ncnc32)O1,u,20.6µM*,u,-7.2%,18.4µM*,-27.1
COc1ccc(OC2C(=O)N(c3ccc(C)c(C)c3)C2c2ccc(OC)c(OC)c2)cc1 (stereo not drawn),u,-11.1%,14.6µM*,-1.0%,-0.2%,-7.4
COc1ccc(C(=O)N2CC(=O)Nc3ccc(C)cc3C2c2ccc(F)cc2)c(OC)c1 (stereo not drawn),20.6µM*,x,u,-28.7%,x,x
COc1cc(C(=S)N2CCC(Cc3ccccc3)CC2)ccc1OCC(N)=O,-13.8%,-16.7%,u,-6.2%,-17.0%,59.9
CC(C)n1nc(C(=O)OC/C(O)=C(\C#N)c2nc3ccccc3[nH]2)c2ccccc2c1=O,x,x,x,-11.1%,x,x
CCN1c2cc(C(=O)Nc3ccc(Cl)c(Cl)c3)ccc2C(=O)N2CCCCCC21 (stereo not drawn),x,x,x,6.1%,x,x
CCc1nc2ccc(C(=O)Nc3cccc(OCC(=O)N(C)C)c3)cn2c1N(CC)CCOC,16.4µM*,u,16.4µM*,-43.2%,27.5%,-20.1
CCOC(=O)CNC(c1ccccc1)c1cc(Br)ccc1NC(=O)c1ccc(Cl)cc1 (stereo not drawn),10.3µM*,x,6.51µM*,-13.9%,x,x
CCCC1(CCC)NC(=O)N(CC(=O)c2cc(C)n(-c3ccc4c(c3)OCO4)c2C)C1=O,u,-9.9%,20.6µM*,2.5%,-8.1%,-11.7
Cc1ccc(NC(=O)Cn2c(=O)n(CC(=O)NCCc3ccccc3)c(=O)c3ccccc32)cc1,-24.5%,x,-13.6%,-16.3%,x,x
O=C(O)CNC(=O)C1CCCN1C(=O)CNC(=O)OCc1ccccc1 (stereo not drawn),18.3%,24.2%,2.4%,0.0%,10.4%,-3.3
CCCNC(=O)c1ccc2nc(-c3ccc(C)cc3)cc(OCC)c2c1,x,x,x,20.9%,x,x
O=C(CC1CCCC1)N1CCC(Cc2nc(-c3ccc(F)cc3)no2)CC1,x,x,x,31.4%,x,x
